For orientation: inhibition means the drop in the measured response relative to a control, in per cent.

20 molecules from PubChem BioAssay can be followed below.

A number with no mark means an inactive call. For some of these results: Potency and affinity values are given separately. Calls of active or inactive are those of the source. Unless noted, no rule for the calls is given here.

A short description of assay [1]: antimalarial activity against Dd2 strain (AID 2302;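 active = growth inhibition above 50% at the single 2 µM test dose, taken to imply half-maximal potency below 2 µM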;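 also: 0% = DMSO untreated growth and 100% = chloroquine plus artemisinin killed control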). To be noted: P. falciparum Dd2 in RBCs, LDH growth readout, 72 h; at 2 µM; stronger effect = higher value.
The nature of assay [2]: HepG2 cytotoxicity, primary screen, cytotoxicity control for P. falciparum antimalarial project, cell-based, ATP luminescence (AID 2303;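 active = inhibition above 50%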;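 also: 0% = DMSO wells and 100% = digitonin-killed cells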). The conditions noted are these: HepG2 viability, 24-48 h, at 10 µM, stronger effect = higher value.
Assay [3] has as its target L-lactate dehydrogenase (Plasmodium falciparum (isolate CDC / Honduras)) (UniProt Q27743). The experiment in a line: PfLDH activity inhibition – cell lysate, 3D7 strain, counter-screen for P. falciparum growth inhibition project (AID 2304).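 Also: 0% = vehicle and 100% = reference inhibitor.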 To be noted: P. falciparum 3D7 crude extract, LDH APAD/NBT absorbance; at 2 µM; stronger effect = higher value. For orientation: The purpose of a counterscreen is to sort out artefacts and off-target activity.

Assay [4] can be described thus: inhibition of 3D7 malaria parasite growth – strain 3D7 (AID 2306).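 Also: 0% = DMSO wells and 100% = chloroquine plus artemisinin control wells.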 The conditions noted are these: P. falciparum 3D7 erythrocytic growth, LDH absorbance, 72 h; at 2 µM; stronger effect = higher value.
Assay [5] addresses Calcium-dependent protein kinase 1 (Plasmodium falciparum (isolate 3D7)) (UniProt P62344). The experiment in a line: PfCDPK1 kinase inhibitors, biochemical, TCAMS library (AID 1159585; cut-off not given, nearly all actives have IC50 up to about 0.98 µM;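 also: inhibitors leave more ATP so luminescence rises with inhibition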). To be noted: recombinant PfCDPK1, Kinase-Glo ATP depletion luminescence. A general note: Kinase-Glo measures the ATP left after a reaction by luminescence.
For assay [6], the target named is Plasmodium falciparum protein kinase 6 (PK6, PF3D7_1337100) (UniProt Q8IDW1). Description: PfPK6 kinase inhibitors, biochemical, TCAMS library (AID 1159586). The conditions noted are these: recombinant PfPK6, Kinase-Glo ATP depletion luminescence.
Assay [7] has as its target Protein kinase 7 (PK7), Plasmodium falciparum 3D7 (PF3D7_0213400) (UniProt Q7YTF7). The experiment in a line: inhibition of Plasmodium PK7 catalytic activity – biochemical, TCAMS antimalarial set, Kinase-Glo luminescence (AID 1159587). To be noted: recombinant PfPK7, Kinase-Glo ATP depletion luminescence.
Assay [8] concerns the target Calcium-dependent protein kinase 4 (Plasmodium falciparum (isolate 3D7)) (UniProt Q8IBS5). The experiment in a line: PfCDPK4 kinase inhibitors, biochemical, TCAMS library (AID 1159588; cut-off not given, nearly all actives have IC50 up to about 0.91 µM). To be noted: recombinant PfCDPK4, Kinase-Glo ATP depletion luminescence.

Chain of Calcium-dependent protein kinase 4 (Plasmodium falciparum (isolate 3D7)) (Q8IBS5 whole entry, looked up): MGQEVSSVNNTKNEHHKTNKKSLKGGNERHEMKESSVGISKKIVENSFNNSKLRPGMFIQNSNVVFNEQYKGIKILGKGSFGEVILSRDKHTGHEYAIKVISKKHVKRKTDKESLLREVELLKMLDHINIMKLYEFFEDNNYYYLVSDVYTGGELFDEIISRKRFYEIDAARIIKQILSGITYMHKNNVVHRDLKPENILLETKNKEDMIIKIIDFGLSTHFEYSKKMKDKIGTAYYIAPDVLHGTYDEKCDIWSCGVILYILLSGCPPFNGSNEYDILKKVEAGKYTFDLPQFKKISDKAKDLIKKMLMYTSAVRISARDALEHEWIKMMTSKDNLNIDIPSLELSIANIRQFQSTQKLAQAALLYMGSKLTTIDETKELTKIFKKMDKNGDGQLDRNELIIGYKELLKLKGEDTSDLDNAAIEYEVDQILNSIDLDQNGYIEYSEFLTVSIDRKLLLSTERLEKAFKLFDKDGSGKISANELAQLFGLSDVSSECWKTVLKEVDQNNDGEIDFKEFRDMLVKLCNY
Chain of Calcium-dependent protein kinase 1 (Plasmodium falciparum (isolate 3D7)) (P62344 whole entry, looked up): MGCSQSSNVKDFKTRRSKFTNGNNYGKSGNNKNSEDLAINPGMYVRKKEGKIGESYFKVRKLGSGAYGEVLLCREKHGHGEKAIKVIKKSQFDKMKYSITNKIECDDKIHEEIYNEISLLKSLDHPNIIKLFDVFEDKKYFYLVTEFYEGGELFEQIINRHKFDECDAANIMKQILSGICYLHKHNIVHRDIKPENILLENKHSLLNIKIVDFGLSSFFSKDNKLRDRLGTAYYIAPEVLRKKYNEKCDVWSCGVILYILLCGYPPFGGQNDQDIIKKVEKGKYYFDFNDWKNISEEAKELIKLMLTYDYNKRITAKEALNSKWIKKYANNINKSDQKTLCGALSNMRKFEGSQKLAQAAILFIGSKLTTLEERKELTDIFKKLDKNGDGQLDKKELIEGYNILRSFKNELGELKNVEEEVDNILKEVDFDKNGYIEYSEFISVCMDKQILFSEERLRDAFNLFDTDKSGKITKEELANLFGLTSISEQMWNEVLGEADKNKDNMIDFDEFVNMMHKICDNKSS
Chain of Plasmodium falciparum protein kinase 6 (PK6, PF3D7_1337100) (Q8IDW1 1-305): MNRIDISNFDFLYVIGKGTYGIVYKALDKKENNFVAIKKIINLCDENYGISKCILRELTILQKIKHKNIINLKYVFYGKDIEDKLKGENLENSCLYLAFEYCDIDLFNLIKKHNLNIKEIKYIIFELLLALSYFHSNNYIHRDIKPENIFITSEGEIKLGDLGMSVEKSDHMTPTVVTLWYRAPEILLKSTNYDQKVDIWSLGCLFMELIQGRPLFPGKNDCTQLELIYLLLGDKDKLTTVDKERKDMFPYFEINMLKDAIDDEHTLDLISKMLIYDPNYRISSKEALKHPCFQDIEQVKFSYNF
Chain of L-lactate dehydrogenase (Plasmodium falciparum (isolate CDC / Honduras)) (Q27743 whole entry, looked up): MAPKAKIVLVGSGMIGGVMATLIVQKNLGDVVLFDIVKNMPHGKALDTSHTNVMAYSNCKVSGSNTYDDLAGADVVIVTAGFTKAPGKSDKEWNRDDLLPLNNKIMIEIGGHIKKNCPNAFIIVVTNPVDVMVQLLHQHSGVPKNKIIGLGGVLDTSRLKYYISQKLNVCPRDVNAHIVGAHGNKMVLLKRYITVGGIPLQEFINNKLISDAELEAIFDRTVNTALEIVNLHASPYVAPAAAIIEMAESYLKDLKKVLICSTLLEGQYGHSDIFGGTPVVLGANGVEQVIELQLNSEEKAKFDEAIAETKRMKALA
Chain of Protein kinase 7 (PK7), Plasmodium falciparum 3D7 (PF3D7_0213400) (Q7YTF7 1-343): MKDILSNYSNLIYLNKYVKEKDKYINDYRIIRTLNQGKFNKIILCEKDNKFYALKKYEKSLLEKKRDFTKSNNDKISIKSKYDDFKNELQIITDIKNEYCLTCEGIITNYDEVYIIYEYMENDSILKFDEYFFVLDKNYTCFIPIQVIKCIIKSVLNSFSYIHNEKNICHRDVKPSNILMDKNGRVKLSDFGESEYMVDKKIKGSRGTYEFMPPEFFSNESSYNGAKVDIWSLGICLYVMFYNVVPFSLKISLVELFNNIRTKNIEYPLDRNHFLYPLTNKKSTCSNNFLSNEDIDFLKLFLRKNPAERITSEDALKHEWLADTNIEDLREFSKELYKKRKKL

As to `CC(C)(C)OC(=O)N1CCC(C2CCN(C(=O)OC(C)(C)C)CC2)CC1`, the growth inhibition in assay [1] was 28%; in assay [4] it was 86% (active). Besides, the figures for the inhibition in assay [2] and in assay [3] were -6% and 1%, respectively. The outcome in assay [5], in assay [6], in assay [7] and in assay [8] was inactive.
On to `Fc1ccc2nc(-c3ccc(-c4ccc(CN5CCN(c6cnccn6)CC5)cc4)s3)[nH]c2c1`, for which the growth inhibition is 98% (active) in assay [1] and 99% (active) in assay [4]. Also, the inhibition in assay [2] was 45%; in assay [3], 5%. The result in assay [5], in assay [6], in assay [7] and in assay [8] was inactive.
Regarding `N#CNC(=NCCCSc1csc(N=C(N)N)n1)NCCCCCCCCN=C(NC#N)NCCSCc1csc(N=C(N)N)n1`, the figures for the growth inhibition in assay [1] and in assay [4] were 24% and 91% (active), respectively. Besides, the results for the inhibition in assay [2] and in assay [3] were -1% and -4%, respectively. In addition, the result in assay [5], in assay [6], in assay [7] and in assay [8] was inactive.
On to `COc1ccc(Br)cc1/C=C/C(=O)Nc1cccc(C2CCN(C)CC2)c1`, for which the growth inhibition in assay [1] is 37%; in assay [4], 95% (active). Also, the inhibition was 44% in assay [2] and -2% in assay [3]. Moreover, the result in assay [5], in assay [6], in assay [7] and in assay [8] was inactive.
Regarding `O=C(C=Cc1ccc(Cl)c(Cl)c1)NCCCCCN1CCC(CCCNC(=O)/C=C/c2ccccc2)CC1`, the values for the growth inhibition in assay [1] and in assay [4] were 33% and 96% (active), respectively. For the same molecule, the results for the inhibition in assay [2] and in assay [3] were 50% (active) and -9%, respectively. The outcome in assay [5], in assay [6], in assay [7] and in assay [8] was inactive.
In the case of `Cc1ccc(NC(=O)c2ccc(CN3CCCN(CC4CCCCC4)CC3)cc2)cc1C`, the growth inhibition in assay [1] was 32%; in assay [4], 86% (active). Moreover, the inhibition was 38% in assay [2] and 3% in assay [3]. The result in assay [5], in assay [6], in assay [7] and in assay [8] was inactive.
On to `Cc1[nH]c(C)c(-c2ccc(Oc3ccc(F)cc3)cc2)c(=O)c1Cl`, for which the growth inhibition in assay [1] was 98% (active); in assay [4], 99% (active). The inhibition in assay [2] was 14%; in assay [3] it was 4%. In addition, the result in assay [5], in assay [6], in assay [7] and in assay [8] was inactive.
Consider `O=C(/C=C/c1ccc(Cl)c(Cl)c1)NCCCCCN1CCCN(C(=O)Nc2cc(Cl)nc(Cl)c2)CC1`, for which the figures for the growth inhibition in assay [1] and in assay [4] were 3% and 103% (active), respectively. Besides, the inhibition in assay [2] is 8%; in assay [3], -1%. Also, the result in assay [5], in assay [6], in assay [7] and in assay [8] was inactive.
`c1ccc(-c2cccc(-c3ccccn3)n2)nc1`: the figures for the growth inhibition in assay [1] and in assay [4] were 99% (active) and 98% (active), respectively. For the same molecule, the results for the inhibition in assay [2] and in assay [3] were 45% and -1%, respectively. In addition, the outcome in assay [5], in assay [6], in assay [7] and in assay [8] was inactive.
As to `CN1CCN(CCCNc2ncc3c(-c4ccc(NC(=O)Nc5cc(C(F)(F)F)ccc5F)c(F)c4)nn(C)c3n2)CC1`, the growth inhibition in assay [1] is 94% (active); in assay [4] it was 98% (active). In addition, the inhibition in assay [2] is 100% (active); in assay [3] it was 1%. Further, the result in assay [5], in assay [6], in assay [7] and in assay [8] was inactive.
`CNC(=O)c1c(NC(=O)c2cccs2)sc2c1CCCC2`: the figures for the growth inhibition in assay [1] and in assay [4] were 2% and 94% (active), respectively. Also, the inhibition in assay [2] was 2%; in assay [3] it was -1%. The outcome in assay [5], in assay [6], in assay [7] and in assay [8] was inactive.
For `Cc1onc(-c2ccccc2)c1-c1nc(NC2CCCC(C)C2)no1` (stereo not given), the growth inhibition in assay [1] was 46%; in assay [4], 101% (active). The inhibition in assay [2] is 22%; in assay [3] it was -3%. Besides, the outcome in assay [5], in assay [6], in assay [7] and in assay [8] was inactive.
For the molecule `Cc1cc(NC2CCCC2)nc(Nc2ccccc2C)n1`, the growth inhibition in assay [1] is 20%; in assay [4], 88% (active). Further, the inhibition in assay [2] was -2%; in assay [3] it was 2%. Moreover, the result in assay [5], in assay [6], in assay [7] and in assay [8] was inactive.
Turning to `O=C(Nc1ccc(CC(=O)N2CCc3cc(Cl)c(N4CCN(C/C=C/c5ccccc5)CC4)cc32)cc1)Nc1cccc([N+](=O)[O-])c1`, the results for the growth inhibition in assay [1] and in assay [4] were 27% and 95% (active), respectively. In addition, the inhibition in assay [2] was -8%; in assay [3], -5%. The result in assay [5], in assay [6], in assay [7] and in assay [8] was inactive.
Take `COc1ccc2nccc([C@@H](O)CN3CCC(NC(=O)CCC(=O)c4cc(C(C)(C)C)ccc4OC)CC3)c2c1`: the growth inhibition is 51% (active) in assay [1] and 94% (active) in assay [4]. For the same molecule, the inhibition in assay [2] is 26%; in assay [3], -9%. Besides, the outcome in assay [5], in assay [6], in assay [7] and in assay [8] was inactive.
As to `Nc1cc(C=Cc2ccc([N+](=O)[O-])o2)nc2ccccc12`, the growth inhibition in assay [1] was 81% (active); in assay [4], 93% (active). The inhibition in assay [2] is 100% (active); in assay [3], 4%. The outcome in assay [5], in assay [6], in assay [7] and in assay [8] was inactive.
With `CCCCCCCN1CCC(CC(=O)Nc2ccnc3ccc(OC)cc23)CC1`, the growth inhibition in assay [1] is 52% (active); in assay [4] it was 97% (active). Also, the inhibition was 15% in assay [2] and -2% in assay [3]. In addition, the outcome in assay [5], in assay [6], in assay [7] and in assay [8] was inactive.
On to `O=C(O)c1ccc2nc(-c3ccccn3)c(-c3ccccn3)nc2c1`, for which the growth inhibition was 18% in assay [1] and 97% (active) in assay [4]. Besides, the inhibition was 3% in assay [2] and 4% in assay [3]. Further, the result in assay [5], in assay [6], in assay [7] and in assay [8] was inactive.
For the molecule `COc1ccc(-c2c3c(=O)n(C)c(=O)n(C)c3c3nnc4ccccc4n23)cc1`, the growth inhibition in assay [1] was 86% (active); in assay [4], 96% (active). For the same molecule, the inhibition in assay [2] was -7%; in assay [3] it was -2%. Moreover, the outcome in assay [5], in assay [6], in assay [7] and in assay [8] was inactive.
As for `Fc1ccc(CNc2nc(-c3ccc(F)c(C(F)(F)F)c3)n(-c3cccc(C(F)(F)F)c3)n2)cc1`, the growth inhibition is 80% (active) in assay [1] and 95% (active) in assay [4]. For the same molecule, the inhibition in assay [2] was 0%; in assay [3], -1%. Besides, the result in assay [5], in assay [6], in assay [7] and in assay [8] was inactive.
